The list is not random: actives were taken first. Their share in the collection is about 2.4%.
WRN inhibitor: qHTS for Inhibitors of WRN Helicase. Bifunctional 3'-5' exonuclease/ATP-dependent helicase WRN (Homo sapiens), Q14191. AID 651768, 2012. WRN helicase unwinding, fluorescent forked duplex, kinetic. Potency, µM (highest dose often 114 µM), for inactives: top-dose activity change, negative = inhibition, most hits filed as inhibitors. 0.46% of 360,000 active; note: % is set by controls: 0 for no effect and ±100 for the full control effect; nearly all actives have a fitted effect of over 55% in size
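Kinetic fluorescence helicase assay: unwinding of a quenched forked DNA duplex (100 nM final) with 2 mM ATP final raises red fluorescence (525/598 nm). Compounds sat 15 min at room temperature with 20 nM WRN beforehand.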
FEN1 inh: qHTS Assay for the Inhibitors of Human Flap endonuclease 1 (FEN1) | P39748 | Recombinant FEN1 flap cleavage, fluorescence, 15 min | Potency, µM (series often up to 114 µM), for inactives: at the highest dose activity change, negative = inhibition, actives largely listed as inhibitors | 0.35% of 390,000 active | AID 588795, 2011; note: % is set by controls: 0 for no effect and ±100 for the full control effect; nearly all actives have a fitted effect of over 65% in size
Target sequence (P39748 whole entry, looked up): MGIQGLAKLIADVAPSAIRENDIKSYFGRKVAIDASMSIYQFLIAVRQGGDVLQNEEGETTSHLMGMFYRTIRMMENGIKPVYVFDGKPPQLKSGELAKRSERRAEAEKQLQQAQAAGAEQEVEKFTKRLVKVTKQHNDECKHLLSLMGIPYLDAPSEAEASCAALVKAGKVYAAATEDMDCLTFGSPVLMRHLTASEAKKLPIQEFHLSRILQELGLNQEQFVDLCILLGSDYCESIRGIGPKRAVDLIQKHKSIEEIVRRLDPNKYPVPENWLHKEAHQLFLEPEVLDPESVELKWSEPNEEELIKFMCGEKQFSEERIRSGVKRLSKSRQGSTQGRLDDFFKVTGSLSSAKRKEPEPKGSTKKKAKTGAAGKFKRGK
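Nuclease activity of 10 nM FEN1 was measured after 15 min of room-temperature exposure to titrated compounds, by adding 50 nM flap substrate and reading plates at 0 and 15 min.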
Pol beta inh: qHTS Assay for Inhibitors of DNA Polymerase Beta; Pol beta primer extension/strand displacement, fluorescence kinetic; Potency, µM (top dose mostly 114 µM), without a hit: at the highest dose activity change, negative = inhibition, actives largely listed as inhibitors; 1.3% of 340,000 active; P06746; note: % is set by controls: 0 for no effect and ±100 for the full control effect
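Pol beta (10 nM) was preincubated with compound for 15 min at room temperature. The reaction was then started with 50 nM substrate and read immediately and after a further 10 min at room temperature.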
POLI inh: qHTS for Inhibitors of Polymerase Iota | Pol iota fluorescent replication assay, 10 min | Potency, µM (highest dose often 115 µM), without a hit: top-dose activity, negative = inhibition, actives largely listed as inhibitors | 1% of 390,000 active | AID 588590, 2011
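Fluorescent replication assay read twice, at 0 min and 10 min after adding 50 nM (final) substrate. Enzyme (10 nM) and compounds were first incubated 15 min at room temperature; enzyme-free buffer wells were negative controls.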
Pol kappa inh: qHTS for Inhibitors of Polymerase Kappa; purified Pol kappa, fluorescent DNA synthesis assay, 10 min; DNA polymerase kappa (Homo sapiens), Q9UBT6; AID 588579, 2011; Potency, µM (highest dose often 107 µM), for the others: at the highest dose activity, negative = inhibition, actives largely listed as inhibitors; 0.53% of 400,000 active; note: % is set by controls: 0 for no effect and ±100 for the full control effect
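First, compounds were pin-transferred onto 10 nM Pol kappa. After 15 min at room temperature, substrate was added to 50 nM final. Fluorescence was then measured kinetically at 0 and 10 min.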
Pol eta inh: qHTS for Inhibitors of Polymerase Eta; DNA polymerase eta (Homo sapiens), Q9Y253; recombinant Pol eta, fluorescent DNA replication assay; Potency, µM (doses to about 114 µM), without a hit: at the highest dose activity change, negative = inhibition, most hits filed as inhibitors; 1.2% of 390,000 active; AID 588591, 2011; note: % is set by controls: 0 for no effect and ±100 for the full control effect
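Fluorescent replication assay: 50 nM final substrate added after a 15 min room-temperature compound preincubation with 10 nM enzyme. Signal taken at 0 min and again at 10 min.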
* marks the source's active call; other numbers are inactive results; ? = inconclusive; / = no result shown; [ ] = another dose, or the depositor's remark. Calls come from the whole dose curve; as a rule, active = well fitted curve in the direction sought with a large enough effect; inconclusive = small, poorly fitted or top-dose-only effect, or another doubt; inactive = no such curve, though single readings can be large; an effect the other way counts as inactive or inconclusive. Potency is the fitted concentration of half-maximal effect.

SMILES	WRN inhibitor	FEN1 inh	Pol beta inh	POLI inh	Pol kappa inh	Pol eta inh
COc1cc(N(C)C)c(OC)cc1C=O	/	-2%	/	?	-26%	/
Cc1ccc(-c2nn(-c3ccccc3)cc2C(=O)O)o1	/	/	16µM*	/	/	/
COC(=O)c1c(C)c2c(c(C)c1O)OC(=O)c1c(C)c(Cl)c(O)c(Cl)c1O2	/	/	/	/	2%[60.1 µM]	/
CSc1ccc(CCNC(=O)C2CCN(c3ncnc4c3nc3n4CCCCC3)CC2)cc1	/	1%	2%	3%	-22%	-7%
O=C(O)CCc1ccc(-c2ccc(F)cc2)n1CC(=O)O	-9%[57.1 µM]	-11%	-3%	?	-13%	11µM*
CC1CC(Nc2cccc(O)c2)=CC(=O)O1 (stereo not given)	2%	0%	8%	-7%	-2%	-10%
CCCCCCCCCCCCCCCCCCCCCCCCCCCCCC	/	/	/	/	-13%[12 µM]	/
COc1ccc(NC(=O)/C(C#N)=C\c2ccc(Br)o2)cc1	?	-34%	?	10µM*	79µM*	?
O=C(COC(=O)c1cn(-c2ccccc2)nc1-c1ccccc1)Nc1ncc(Cl)cc1Cl	?	9%	?	?	?	35µM*
C#CCOCCOCCOCCNc1nc(N2CCN(C(=O)[C@H](Cc3ccc(O)cc3)n3cc([C@@H](N)C(C)CC)nn3)CC2)nc(N2CCN(C(=O)[C@H](Cc3cc4ccccc4[nH]3)n3cc([C@@H](N)C(C)CC)nn3)CC2)n1 (stereo not given in full)	-25%	-7%	25µM*	28µM*	-13%	-9%
Cc1sc2ncnc(SCC(=O)NC(=O)NCc3ccco3)c2c1C	-27%	-20%	11µM*	?	?	89µM*
COCCCNC(=O)c1ccc(Cn2c(=O)c3ccccc3n(CC(=O)Nc3ccc(C)cc3C)c2=O)cc1	/	-14%	-9%	?	2%	-15%
O=C(O)CCc1ccc(-c2ccc(Br)cc2)n1-c1ccc(O)cc1	-8%	1%	2%	?	-2%	-7%
NC(CCC(=O)NC(CCSC(CC(=O)O)C(=O)O)C(=O)NCC(=O)O)C(=O)O (stereo not given)	/	/	/	/	-7%[60.1 µM]	/
CCc1ccccc1NS(=O)(=O)c1ccc2[nH]cc(C(=O)N3CCCCC3)c(=O)c2c1	/	0%	22µM*	?	-10%	9%
Nc1ccc2c(O)cc(S(=O)(=O)O)cc2c1	?	8.9µM*	/	8.9µM*	14µM*	5.6µM*
CCn1c(=O)c(-c2cc(=O)[nH][nH]2)c(O)c2ccccc21	-7%	1%	-11%	2%	-17%	-8%
CCc1ccccc1NC(=O)CSc1nc(-c2cccc(Cl)c2)nc2c1Cc1c(CO)cnc(C)c1O2	/	-4%	1%	-12%	-8%	3%
COCCCNC(=O)c1ccc(Cn2c(=O)c3ccccc3n(CC(N)=O)c2=O)cc1	/	-5%	7%	13%	-5%	3%
CC(=O)COc1ccc2c(c1C)O/C(=C\c1ccco1)C2=O	-10%	1%	45µM*	?	?	22µM*
O=S(=O)(O)c1ccc2c(N=Nc3ccc(S(=O)(=O)O)c4ccccc34)c(O)c(S(=O)(=O)O)cc2c1	/	10µM*	/	45µM*	45µM*	/
O=C(CN1C(=O)S/C(=C\c2ccc(Cl)cc2)C1=O)NNC(=O)c1ccccc1O	?	-24%	50µM*	?	-36%	?
Cc1ccc(NC(=O)NC(=O)N(C(C)C)S(=O)(=O)c2ccc(C)cc2)cc1	2%	19%	89µM*	7%	-10%	6%
Cc1ncc(CO)c2c1Oc1nc(-c3ccccc3F)nc(SCC(=O)N(C)c3ccccc3)c1C2	-8%[57.1 µM]	-14%	15%	?	-8%	79µM*
CN(c1nnc(NC(=O)Nc2ccc(Br)cc2)s1)C1CCCCC1	/	-2%	-29%	23%	1%	-22%
Cc1cccc2c1-c1sc(C(=O)NCCc3ccc(Cl)cc3)cc1CO2	/	-15%	8.9µM*	?	-34%	-16%
